Drawing on PubChem BioAssay (NCATS), this text covers Potency for 24 compounds.

A short description of test [1]: Cell Viability - LYMP2-003 (AID 965).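 Also: cells exposed to compounds for 24 h before reading; nearly all actives have a fitted effect of over 50% in size.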 A digest of the protocol: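 Seed 2500 lymphoblastoid cells/well; incubate 5 hr, 37 C; add compounds; incubate 24 hr, 37 C; add CellTiter-Glo, 30 min RT; read luminescence. AC50 from Hill fit.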
A short description of test [2]: Cell Viability - LYMP2-004 (AID 966). Also: nearly all actives have a fitted effect of over 65% in size. A digest of the protocol: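 Acute toxicity is scored as a concentration-dependent drop in intracellular ATP, quantified by luciferase luminescence, in human lymphoblastoid cells exposed to compound for 24 hr. AC50 derives from Hill-equation modelling.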
Test [3] in a line: Cell Viability - LYMP2-005 (AID 967).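 Also: cells exposed to compound for 24 h at 37 °C.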 A digest of the protocol: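 Acute cytotoxicity is scored as a concentration-dependent drop in intracellular ATP in human lymphoblastoid LYMP2-005 cells after 24 h compound treatment. ATP is quantified by luciferase luminescence, and AC50 is derived by Hill-equation modelling.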
Test [4] in a line: Cell Viability - LYMP2-009 (AID 968).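 Also: cells exposed to compound for 24 h at 37 °C; nearly all actives have a fitted effect of over 55% in size.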
Test [5] is described as follows: Cell Viability - LYMP2-011 (AID 969). Also: nearly all actives have a fitted effect of over 60% in size. The method, boiled down:
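Acute toxicity is scored as a concentration-dependent drop in intracellular ATP of a human lymphoblastoid line after 24 hr treatment. Values are AC50s modeled with the Hill equation.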

Test [6] is described as follows: Cell Viability - LYMP2-013 (AID 970).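 Also: cells exposed to compound for 24 h at 37 °C; nearly all actives have a fitted effect of over 55% in size.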 The method, boiled down: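 Acute toxicity was measured in human lymphoblastoid cells (2500/well) exposed to compound titrations for 24 hr, with ATP luminescence (CellTiter-Glo) as read-out and AC50 fitted by Hill equation.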
Test [7] can be described thus: Cell Viability - LYMP2-015 (AID 971). Also: nearly all actives have a fitted effect of over 55% in size. The method, boiled down: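 Acute toxicity was scored as a concentration-dependent drop in intracellular ATP in lymphoblastoid cells after 24 hr compound exposure in complete medium. Detection used CellTiter-Glo luciferase luminescence.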
A short description of test [8]: Cell Viability - LYMP2-017 (AID 972).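 Also: cells exposed to compound for 24 hours at 37 °C; nearly all actives have a fitted effect of over 55% in size.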 The method, boiled down: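 Steps: plate 2500 lymphoblastoid cells per well; incubate 5 hr at 37 C; add compound across a concentration series and incubate 24 hr at 37 C; add CellTiter-Glo and read luminescence after 30 min at room temperature; fit Hill curves for AC50.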
Test [9] in a line: Cell Viability - LYMP2-021 (AID 974). The method, boiled down: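 Concentration-response cytotoxicity in a human lymphoblastoid line: 24 hr treatment at 37 C in complete culture medium, tetraoctylammonium bromide as positive control, luminescent ATP quantitation as viability measure.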
The nature of test [10]: Cell Viability - LYMP2-023 (AID 975). A digest of the protocol:
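Concentration-dependent drop in intracellular ATP measures acute cytotoxicity in a human lymphoblastoid line treated for 24 hours in complete culture medium. AC50 values are taken from Hill-equation fits of qHTS data.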

Each structure is given as a SMILES string. Results filed as inconclusive are left out. The source made the active and inactive calls. Calls follow the shape of the dose curve; as a rule, active = well fitted curve in the direction sought with a large enough effect; inconclusive = small, poorly fitted or top-dose-only effect, or another doubt; inactive = no such curve, though single readings can be large; an effect the other way counts as inactive or inconclusive.
Potency is read from the fitted curve at half-maximal effect.

Consider `CN(C)c1ccc(C(=C2C=CC(=[N+](C)C)C=C2)c2ccccc2)cc1`, for which the Potency in [1] is 0.501 µM (active); in [2], 0.316 µM (active); in test [3], 0.501 µM (active); in test [4] it was 0.398 µM (active); in test [5] it was 0.316 µM (active); in test [6], 0.501 µM (active). In addition, the Potency in test [7] was 0.316 µM (active); in [8], 0.501 µM (active); in test [9] it was 0.398 µM (active); in [10], 0.398 µM (active).
As to `C#C[C@]1(O)CC[C@H]2[C@@H]3CCc4cc(O)ccc4[C@H]3CC[C@@]21C`, the Potency entry in test [1], in test [2], in test [4], in [5], in test [6] and in test [7] was “inactive” in each case. The Potency entry in test [8], in [9] and in [10] was “inactive” in each case.
On to `CN(C)CCC(c1ccc(Cl)cc1)c1ccccn1` (configuration not stated), for which the Potency result in test [1], in test [2], in [3], in test [4], in test [5] and in test [6] was “inactive” throughout. For the same compound, the Potency result in test [8], in test [9] and in test [10] was “inactive” each time.
On to `CC(C)NCC(O)COc1cccc2ccccc12` (configuration not stated), for which the Potency entry in test [1], in [2], in test [3], in test [5], in test [6] and in test [7] was “inactive” in each case. The Potency entry in [8], in [9] and in test [10] was “inactive” each time.
`O=C(O)/C=C\C(=O)O`: the Potency entry in [1], in test [2], in test [3], in [4], in [5] and in [6] was “inactive” in each case. Moreover, the Potency result in test [7], in test [8], in [9] and in [10] was “inactive” in each case.
In the case of `Nc1ccc([N+](=O)[O-])cc1O`, the Potency result in test [1], in [2], in [3], in test [4], in test [5] and in test [6] was “inactive” throughout. Also, the Potency result in [7], in [8], in test [9] and in test [10] was “inactive” throughout.
For `c1ccc2sc(SSc3nc4ccccc4s3)nc2c1`, the Potency result in test [1], in [2], in [3], in test [4], in test [5] and in test [6] was “inactive” throughout. In addition, the Potency entry in [7], in test [8], in [9] and in test [10] was “inactive” each time.
`O=C(O)c1cc(O)c(O)c(O)c1`: the Potency result in test [3], in test [4], in [5], in [6], in [7] and in [8] was “inactive” in each case. Besides, the Potency entry in [9] and in test [10] was “inactive” throughout.
Take `CN(C)c1ccc(N=NS(=O)(=O)O)cc1`: the Potency entry in test [1], in test [2], in test [3], in test [4], in [5] and in [6] was “inactive” throughout. Further, the Potency result in test [7], in [8], in test [9] and in test [10] was “inactive” each time.
Turning to `CN1CCC[C@H]1c1cccnc1`, the Potency result in test [1], in [2], in [3], in test [4], in [5] and in test [6] was “inactive” in each case. In addition, the Potency result in [7], in test [8], in test [9] and in test [10] was “inactive” in each case.
For the compound `CC1(C)S[C@@H]2[C@H](NC(=O)[C@H](N)c3ccccc3)C(=O)N2[C@H]1C(=O)O`, the Potency result in [1], in test [2], in test [3], in test [4], in test [5] and in [6] was “inactive” throughout. In addition, the Potency result in [7], in [8], in test [9] and in test [10] was “inactive” in each case.
Regarding `N=C1N=C(N)c2cc3ccccc3cc21`, the Potency in [1], in [2], in [3], in test [4], in test [5] and in test [6] was 39.8 µM (active) throughout. In addition, the Potency in test [7] is 50.1 µM (active); in test [8], 39.8 µM (active); in test [9] it was 39.8 µM (active); in test [10], 39.8 µM (active).
As to `COc1cc(/C=C/C(=O)CC(=O)/C=C/c2ccc(O)c(OC)c2)ccc1O`, the Potency in test [1] is 31.6 µM (active); in test [2], 31.6 µM (active); in test [4], 25.1 µM (active); in test [5], 31.6 µM (active); in [6], 50.1 µM (active); in [7], 50.1 µM (active). Further, the results for the Potency in test [8], in test [9] and in test [10] were 39.8 µM (active), 50.1 µM (active) and 50.1 µM (active), respectively.
`NCCO`: the Potency entry in [1], in test [2], in [3], in test [4], in test [5] and in test [6] was “inactive” each time. The Potency entry in test [7], in test [8], in [9] and in test [10] was “inactive” each time.
As to `Nc1ccc(O)c(C(=O)O)c1`, the Potency result in [1], in test [2], in test [3], in test [4], in test [5] and in test [6] was “inactive” each time. In addition, the Potency entry in [7], in test [8], in test [9] and in test [10] was “inactive” in each case.
For `Nc1nc2ccc([N+](=O)[O-])cc2s1`, the Potency entry in [1], in test [2], in [4], in test [5], in test [6] and in test [7] was “inactive” throughout. In addition, the Potency entry in test [8], in [9] and in test [10] was “inactive” in each case.
`O=C1CN(/N=C/c2ccc([N+](=O)[O-])o2)C(=O)N1`: the Potency entry in test [1] and in [3] was “inactive” each time.
As for `S=c1[nH]c2ccccc2s1`, the Potency entry in [1], in test [2], in [3], in test [4], in test [5] and in test [6] was “inactive” in each case. Further, the Potency result in test [7], in test [8], in test [9] and in [10] was “inactive” in each case.
For the compound `Oc1ccccc1O`, the Potency result in test [1], in test [8] and in test [10] was “inactive” throughout.
For `CCCCCCCCCCCCCCCCCC(=O)O`, the Potency entry in [1], in test [2], in [3], in test [4], in test [5] and in test [6] was “inactive” each time. The Potency entry in [7], in test [8], in test [9] and in [10] was “inactive” throughout.
Regarding `Nc1ccc(O)c([N+](=O)[O-])c1`, the Potency entry in test [1], in [2], in test [3], in [4], in [5] and in [6] was “inactive” throughout. The Potency entry in test [8], in test [9] and in test [10] was “inactive” throughout.
`COc1cc(CNC(=O)CCCC/C=C/C(C)C)ccc1O`: the Potency result in test [1], in test [2], in [3], in test [4], in test [5] and in test [6] was “inactive” throughout. For the same compound, the Potency result in test [7], in test [8], in test [9] and in test [10] was “inactive” in each case.
In the case of `O=c1cc(-c2ccccc2)oc2ccccc12`, the Potency entry in test [1], in test [2], in [3], in test [4], in test [5] and in test [6] was “inactive” throughout. The Potency entry in test [7], in [8], in test [9] and in test [10] was “inactive” each time.
Turning to `CCCOC(=O)c1ccc(O)cc1`, the Potency result in test [1], in [2], in [3], in [4], in test [5] and in [6] was “inactive” throughout. In addition, the Potency result in [7], in test [8], in test [9] and in test [10] was “inactive” throughout.
